# From PubChem
# FLuc counter: firefly luciferase modulation, counter-screen for miR-21 project; P08659; purified FLuc, Km substrates, luminescence inhibition; Potency, µM (doses to about 57.5 µM), without a hit: at the highest dose activity change, negative = inhibition, hits mostly inhibitors; 360,000 compounds, 6.9% hits; AID 588342;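 note: plate controls were vehicle for no effect and reference inhibitor for full effect; nearly all actives have a fitted effect of over 55% in size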
# Target sequence (P08659 whole entry, looked up): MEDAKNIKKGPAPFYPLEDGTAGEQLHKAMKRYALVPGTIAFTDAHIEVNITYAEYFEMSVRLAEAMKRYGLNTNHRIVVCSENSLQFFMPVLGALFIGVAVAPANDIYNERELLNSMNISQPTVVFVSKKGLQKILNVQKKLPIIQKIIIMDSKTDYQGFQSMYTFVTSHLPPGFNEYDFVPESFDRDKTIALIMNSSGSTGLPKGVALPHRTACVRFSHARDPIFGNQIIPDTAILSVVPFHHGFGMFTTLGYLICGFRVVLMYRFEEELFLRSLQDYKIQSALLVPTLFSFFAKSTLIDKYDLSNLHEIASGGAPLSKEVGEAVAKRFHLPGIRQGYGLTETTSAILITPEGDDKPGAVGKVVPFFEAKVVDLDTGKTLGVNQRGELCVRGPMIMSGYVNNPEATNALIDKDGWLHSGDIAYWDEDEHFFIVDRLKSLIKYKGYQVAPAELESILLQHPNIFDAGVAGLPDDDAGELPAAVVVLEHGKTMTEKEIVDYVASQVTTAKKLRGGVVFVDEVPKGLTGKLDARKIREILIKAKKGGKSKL
#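 Purified P. pyralis luciferase (10nM final) with 10uM D-luciferin and 10uM ATP (Km levels) in 50mM Tris acetate pH 7.5, 10mM Mg acetate, 0.01% Tween-20, 0.05% BSA; qHTS 6-point titration, ~60 µM downward; luminescence read.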
# ELG1 genotoxic: genotoxicity induction in ELG1-luciferase HEK293T cells. Potency, µM (highest dose often 46 µM), inactives show at the top dose activity change, positive = activation, hits mostly activators. HEK293T ELG1-luciferase reporter, luminescence, 16 h. 330,000 compounds, 1.3% hits. AID 504466; note: % of control where 0% means no effect; nearly all actives have a fitted effect of over 60% in size
#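 HEK293T cells expressing luciferase-tagged ELG1 were exposed to compound or DMSO vehicle for 16 hr at 37 °C and 5% CO2. Luciferase activity was then measured with ONE-Glo after 30 min at room temperature.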
# NPC1 prom act: activates the NPC1 promoter. Huh7 NPC1 promoter luciferase reporter, 24 h. Potency, µM (titrated, usually from 9.22 µM), inactives show at the top dose activation, most hits filed as activators. 320,000 compounds, 2.4% hits. AID 485313; note: % of control where 0% means no effect; nearly all actives have a fitted effect of over 60% in size
#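 Luminescence from an NPC1 promoter-driven luciferase reporter in stably transfected Huh7 cells was measured after 24 h compound treatment at 37 °C, followed by 10 min ambient incubation with luciferase detection reagent.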
# SMN2 splice up: enhancers of SMN2 splice variant expression; Potency, µM (highest dose often 46.1 µM), without a hit: top-dose activity change, positive = activation, usual class: activators; 210,000 compounds, 2.8% hits; HEK293 SMN2-luciferase splicing reporter, luminescence, 30-36 h; note: % of control where 0% means no effect; nearly all actives have a fitted effect of over 55% in size
#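 HEK293 cells carry an SMN2 […]–luciferase reporter in which exon 7 inclusion puts luciferase in frame. Cells were plated 10-12 h before compound addition, then incubated 30-36 h at 37C. ONE-Glo luminescence was read; sodium butyrate at 4.5 mM final served as control.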
# Rab9 prom act: activates the Rab9 promoter; Huh7 Rab9 promoter-luciferase reporter, luminescence, 24 h; Potency, µM (titrated, usually from 9.22 µM), inactives show top-dose activation, negative = inhibition, usual class: activators; 320,000 compounds, 2.8% hits; AID 485297; note: % of control where 0% means no effect; nearly all actives have a fitted effect of over 60% in size
#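 Using Huh7 cells stably transfected with Rab9 promoter–luciferase, compounds were incubated 24 h at 37 °C, 5% CO2; luciferase luminescence was read 10 min after reagent addition.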
# ELG1 repair inh: inhibitors of ELG1-dependent DNA repair in HEK293T cells. HEK293T ELG1-luciferase reporter, luminescence, 16 h; DNA damage induced by 5-fluorouridine. Potency, µM (top dose mostly 46.1 µM), for the others: at the highest dose activity change, negative = inhibition, hits mostly inhibitors. AID 504467. 330,000 compounds, 2.3% hits; note: % is set by controls: 0 for no effect and ±100 for the full control effect; nearly all actives have a fitted effect of over 55% in size
#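 Luminescence from the luciferase reporter, measured 30 min after ONE-Glo reagent at room temperature, was the read-out. Beforehand, 2,000 cells per well were exposed for 16 hr at 37 °C to 5-fluorouridine together with compound or vehicle.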
# Numbers without * were called inactive; ? = inconclusive; nt = not tested or not shown; [ ] = dose if it differs, or a comment. An excerpt weighted towards active compounds, which were near 9.3% of everything screened. Calls come from the whole dose curve; as a rule, active = well fitted curve in the direction sought with a large enough effect; inconclusive = small, poorly fitted or top-dose-only effect, or another doubt; inactive = no such curve, though single readings can be large; an effect the other way counts as inactive or inconclusive. Potency is the fitted concentration of half-maximal effect.
SMILES,FLuc counter,ELG1 genotoxic,NPC1 prom act,SMN2 splice up,Rab9 prom act,ELG1 repair inh
COc1ccc(-c2cn(-c3ccc(Cl)cc3)c3[n+]2CCCCC3)cc1,0%,-4%,-13%,nt,-17%,12µM*
N#CC1=C(SCC(=O)NC2CC2)NC(=O)C(C#N)C12CCCCC2 (centres undefined),-1%,0%,-2%,-17%,0%,-2%
Cc1ccc(N=Nc2ccc(N)cc2C)c(S(N)(=O)=O)c1,11µM*,?,?,3%[9.22 µM],2.8µM*,?
COc1ccc(N=C2NC(=O)/C(=C/c3ccc(O)c(OC)c3)S2)cc1,?,12%,-5%,-14%,-2%,?
O=C(C[C@H]1C/C=C\CC[C@H](Cc2ccc(F)cc2)C(=O)OC[C@H]2CCCN2C1=O)N[C@H](CO)Cc1ccccc1,nt,-7%,nt,nt,nt,23µM*
COc1ccc(OCc2cc(C(=O)N(C)CCC3CCOCC3)no2)c(Cl)c1,17µM*,?,?,nt,?,?
CCN(CC)C(=O)CSc1nnc(-c2c[nH]c3ccccc23)o1,?,10%,28%,nt,14%,?
CCOc1ccc(-c2cc(C(=O)NCCCn3ccnc3)c3cc(Br)ccc3n2)cc1,5.4µM*,6%,1%,nt,-2%,?
Nc1ccccc1SCC(=O)Nc1ccc2c(c1)OCO2,2%,0%,?,nt,4µM*,-5%
O=C(Nc1nnc(C2=COCCO2)o1)c1cccc(Br)c1,-2%,-10%,0%,nt,-4%,2%
CCC(=O)OCC(=O)c1cc(C)n(-c2ccc(Br)cc2)c1C,4.3µM*,-4%,-5%,-28%,-2%,-5%
CCc1ccc(NC(=O)c2ccc(-c3ccccc3)s2)cc1,0%,nt,nt,nt,nt,nt
O=C(Nc1cccc(-c2cc3ccccc3oc2=O)c1)c1ccc(Br)o1,-16%,-2%,0%,25%,-3%,?
Cc1ccc(NC(=O)CN(C)C(=O)c2cc(C)on2)cc1,0%,1%,-6%,nt,-6%,23%
CCCn1c(C)cc(C(=O)CSc2nc3ccccc3c(=O)n2Cc2ccco2)c1C,5.4µM*,?,3.2µM*,?,3.5µM*,?
O=C1NC(Cc2ccccc2)c2nc3cc(Cl)ccc3c(=O)n2-c2cc(Cl)ccc21 (centres undefined),nt,-5%,nt,nt,nt,1%
COc1ccc(NC(=O)N2CCN(S(C)(=O)=O)CC2)cc1OC,8%,3%,-4%,2%,-2%,-2%
COC(=O)c1ccc(N=NNc2ccccc2)cc1,3.8µM*,?,1.4µM*,8.9µM*,1.3µM*,?
CCOC(=O)Cn1c(S(=O)(=O)Cc2cccc(F)c2)nc(-c2ccccc2)c1-c1ccccc1,4%,-8%,-5%,46%,0%,3%
O=c1[nH]c(SCc2ccc(Cl)cc2)nc2ccsc12,6µM*,11%,30%,?,?,?
Cc1ccc(Cc2nc3ccccc3nc2SCC(=O)N2CCC(C)CC2)cc1,-17%,nt,nt,nt,nt,nt
O=C(Nc1ccccc1)c1ccc[n+](Cc2ccc([N+](=O)[O-])cc2)c1,0%,1%,-2%,11%,-6%,17%
CCCNC(=O)c1ccc(-c2nc3ccccc3s2)s1,0.34µM*,0.21µM*,?,2.8µM*,0.71µM*,?
O=C(c1cccs1)N(CCN1CCCCC1)CC1CCCN(C2CCCC2)C1 (centres undefined),17µM*,18%,23%,nt,?,?
Nc1ccc(-c2cc3ccccc3oc2=O)cc1,21µM*,4%,-20%,nt,-11%,15%
SMILES,FLuc counter,ELG1 genotoxic,NPC1 prom act,SMN2 splice up,Rab9 prom act,ELG1 repair inh
Cc1cc(/C=N\NC(=O)COc2cccc3cccnc23)c(C)n1-c1ccccc1,1.3µM*,1%,-1%,nt,-6%,?
O=C(C1CCC(=O)N(C2CCCC2)C1)N1CCN(Cc2cccc(Cl)c2)CC1 (centres undefined),2%,-2%,-3%,nt,-3%,-5%
Cc1cc(N2CCN(C(=O)c3ccco3)CC2)n2ncc(-c3ccccc3)c2n1,12µM*,2%,?,13%,3.5µM*,?
COc1ccc(OCCNC(=O)c2ccccc2OCC(=O)N2CCCCC2)cc1,-13%,-8%,1%,-25%,1%,23µM*
COc1ccc(S(=O)(=O)N2CCOC2CNC(=O)C(=O)NCCc2ccc(OC)c(OC)c2)cc1 (centres undefined),-2%,-5%,-2%,-44%,-1%,?
Cc1cc(Cl)c(S(N)(=O)=O)cc1OCC(=O)NC1CCCCC1,2%,-6%,-8%,nt,5%,-14%
CCN(CC)c1ccc(NC(=O)COC(=O)c2cccs2)cc1,12µM*,-1%,-1%,-3%,2%,26%
COc1cc(C(=O)N/N=C/c2sc(=O)n(-c3ccccc3)c2Cl)cc(OC)c1OC,6µM*,7%,-4%,-4%,-8%,-7%
CCNC(=S)N(CCc1cccc(C)c1)Cc1cc2cc(OC)c(OC)cc2[nH]c1=O,-13%,-2%,-5%,-12%,2%,8.2µM*
CC1(C)Cc2c(c(N3CCOCC3)nc3sc(C(N)=O)c(N)c23)CO1,-7%,1%,-1%,nt,3%,5.2µM*
CC(C)(C)OC(=O)N/N=C/c1ccc(Br)cc1,12µM*,?,?,11µM*,1.6µM*,?
CC(=O)Nc1nnc(-c2ccco2)o1,4%,-12%,-10%,8%,-3%,-1%
COc1ccc(CNC(=O)c2noc3c2CCCCC3)cc1,?,15%,27%,-11%,?,?
Cc1ccc2nc(-c3ccc(SCC(=O)Nc4nnc(C)s4)nc3)[nH]c2c1,0.6µM*,?,2.5µM*,14µM*,2.8µM*,?
Cc1ccc(-c2cc(C(F)F)n3ncc(C(=O)N4CCN5CCCC5C4)c3n2)cc1 (centres undefined),3%,1%,-5%,?,-1%,?
O=C(CSc1nnc(-c2ccc(C(F)(F)F)cn2)o1)Nc1cccc(Cl)c1,nt,?,3.2µM*,nt,?,?
Brc1ccc(CSc2nnc(-c3ccco3)o2)cc1,?,18%,-1%,13µM*,8%,?
O=S(=O)(c1ccc(F)cc1)N1CCCC(CO)C1 (centres undefined),1%,1%,-1%,-15%,4%,7%
COc1ccc(S(=O)(=O)NCC(c2ccc(F)cc2)N2CCN(C)CC2)cc1 (centres undefined),2%,1%,-1%,nt,0%,13%
COc1ccc(C(=O)/C=C/c2ccc(OC)c(COc3ccccc3F)c2)cc1,?,-1%,-1%,-46%,-2%,?
CCCn1nc(NC(=O)c2cccs2)c2cc3ccc(C)cc3nc21,?,-9%,-2%,nt,-1%,-27%
